Assay results published in PubChem BioAssay AID1159580 (chemical genetic matrix, 2015).
Values joined by “and” are separate entries in the source; they are usually repeats but may differ in a detail not shown here. Equal entries are not always repeated. The whole screen tested about 5,500 compounds, of which about 2,000 (36%) were called active. Not shown: some 18% with an inconclusive outcome. Cut-off read from the data, not from the text of the source: active = normalized growth mostly below about 0.91 (no sharp cut-off); inconclusive = no clear call, values can overlap the other calls; inactive = mostly above about 0.92. This is one part of the list.

Test: chemical genetic growth profiling, strain panel (AID 1159580);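 note: tested at 20 µM; growth read once vehicle control cultures reached saturation at 30 °C; 1 = growth at the plate median or of vehicle wells; lower values mean less growth of the strain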
Conditions: S. cerevisiae deletion strains, growth OD

Measured: normalized growth

CC1(C)NC(=O)N(c2ccc([N+](=O)[O-])c(C(F)(F)F)c2)C1=O
inactive: locus YAL013W, strain DEP1, active compounds read low 1.01 and 0.99 | locus YAL021C, strain ccr4, active compounds read low 1.02 | locus YAL026C, strain drs2, active compounds read low 0.983 | locus YAL030W, strain snc1, active compounds read low 0.99 | locus YAL040C, strain CLN3, active compounds read low 1.05 | locus YBL061C, strain skt5, active compounds read low 0.98 | locus YBR009C, strain hhf1, active compounds read low 0.982 | locus YBR021W, strain FUR4, active compounds read low 1.02 | locus YBR023C, strain chs3, active compounds read low 0.987 | locus YBR171W, strain sec66, active compounds read low 0.98 | locus YBR229C, strain ROT2, active compounds read low 1.01 | locus YBR231C, strain swc5, active compounds read low 0.989 | locus YBR279W, strain paf1, active compounds read low 0.994 | locus YCL011C, strain gbp2, active compounds read low 0.985 | locus YCL016C, strain dcc1, active compounds read low 0.986 | locus YCL029C, strain bik1, active compounds read low 0.967 | locus YCL061C, strain MRC1 (second series), active compounds read low 1 | locus YCL061C, strain MRC1, active compounds read low 0.976 | locus YCL069W, strain vba3, active compounds read low 0.98 | locus YCR088W, strain abp1, active compounds read low 0.982 | locus YDL005C, strain med2, active compounds read low 0.993 | locus YDL035C, strain GPR1, active compounds read low 1 | locus YDL040C, strain nat1, active compounds read low 0.984 | locus YDL074C, strain BRE1, active compounds read low 1.02 | locus YDL101C, strain DUN1, active compounds read low 1.01 | locus YDL134C, strain PPH21, active compounds read low 1.02 | locus YDL185W, strain tfp1, active compounds read low 0.977 | locus YDL192W, strain arf1, active compounds read low 0.983 | locus YDR001C, strain nth1, active compounds read low 0.985 | locus YDR069C, strain doa4, active compounds read low 0.99 | locus YDR101C, strain arx1, active compounds read low 0.982 | locus YDR137W, strain rgp1, active compounds read low 0.894 | locus YDR150W, strain NUM1, active compounds read low 1.03 | locus YDR159W, strain sac3, active compounds read low 0.985 | locus YDR162C, strain NBP2, active compounds read low 1 | locus YDR195W, strain ref2 0.975 | locus YDR297W, strain sur2, active compounds read low 0.99 | locus YDR318W, strain mcm21, active compounds read low 0.994 | locus YDR334W, strain swr1, active compounds read low 0.989 | locus YDR335W, strain msn5, active compounds read low 0.994 | locus YDR363W, strain ESC2, active compounds read low 0.975 | locus YDR388W, active compounds read low 0.983 | locus YDR392W, strain spt3, active compounds read low 0.998 | locus YDR502C, strain sam2, active compounds read low 0.984 | locus YEL003W, strain gim4, active compounds read low 0.985 | locus YEL037C, strain rad23, active compounds read low 0.988 | locus YEL061C, strain CIN8 (second series), active compounds read low 0.989 | locus YEL061C, strain CIN8, active compounds read low 0.999 | locus YER002W, strain NOP16, active compounds read low 0.996 | locus YER015W, strain faa2, active compounds read low 0.971 | locus YER016W, strain bim1, active compounds read low 0.983 | locus YER110C, active compounds read low 0.971 | locus YER111C, strain swi4, active compounds read low 0.985 | locus YER155C, strain BEM2 (second series), active compounds read low 0.987 | locus YER155C, strain BEM2, active compounds read low 0.996 | locus YER167W, strain BCK2, active compounds read low 1.01 | locus YFR010W, strain ubp6, active compounds read low 0.985 | locus YGL078C, strain dbp3, active compounds read low 0.986 | locus YGL086W, strain mad1, active compounds read low 0.992 | locus YGL167C, strain pmr1, active compounds read low 0.983 | locus YGL173C, strain kem1, active compounds read low 0.976 | locus YGL227W, strain vid30, active compounds read low 0.973 | locus YGL240W, strain doc1, active compounds read low 0.98 | locus YGL248W, strain PDE1, active compounds read low 1.01 | locus YGL253W, strain hxk2, active compounds read low 0.985 | locus YGR078C, strain PAC10, active compounds read low 1.01 and 0.981 | locus YGR135W, strain pre9, active compounds read low 0.98 | locus YGR229C, strain SMI1, active compounds read low 1.02 | locus YGR252W, strain gcn5, active compounds read low 0.978 | locus YHR013C, strain ard1, active compounds read low 0.97 | locus YHR027C, strain rpn1, active compounds read low 0.984 | locus YHR030C, strain SLT2, active compounds read low 1.01 and 0.984 | locus YHR079C, strain IRE1 (second series), active compounds read low 0.988 | locus YHR079C, strain IRE1, active compounds read low 1 | locus YHR094C, strain hxt1, active compounds read low 0.986 | locus YHR129C, strain ARP1, active compounds read low 1.01 | locus YHR142W, strain chs7, active compounds read low 0.986 | locus YHR200W, strain rpn10, active compounds read low 0.987 | locus YIL066C, strain RNR3, active compounds read low 1.02 | locus YIL073C, strain SPO22, active compounds read low 1 | locus YIL125W, strain kgd1, active compounds read low 0.986 | locus YIR030C, strain dcg1, active compounds read low 0.983 | locus YJL092W, strain hpr5, active compounds read low 0.978 | locus YJL095W, strain BCK1 (second series), active compounds read low 0.982 | locus YJL095W, strain BCK1, active compounds read low 0.991 and 1 | locus YJL115W, strain asf1, active compounds read low 0.992 | locus YJL129C, strain trk1, active compounds read low 0.991 | locus YJL134W, strain LCB3, active compounds read low 1.01 | locus YJL154C, strain vps35, active compounds read low 0.988 | locus YJL164C, strain tpk1, active compounds read low 0.985 | locus YJL166W, strain qcr8, active compounds read low 0.986 | locus YJL168C, strain set2, active compounds read low 0.987 | locus YJL187C, strain SWE1 (second series), active compounds read low 1.01 | locus YJL187C, strain SWE1, active compounds read low 0.981 | locus YJR043C, strain POL32, active compounds read low 1 | locus YJR066W, strain TOR1, active compounds read low 0.956
